# High-throughput results deposited in PubChem by Center for Chemical Genomics, University of Michigan.
# This excerpt belongs to a sample that is enriched for hits.
# Dicer inh: inhibitors of human Dicer processing of pre-microRNA | cat-ELCCA pre-miR-21 Dicer processing, chemiluminescence; hits give high values | z-score at 25 µM | 47,000 compounds, 6% hits; in the data active = z-score above about 3, passing the limit was not always enough;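 also: higher signal means more uncleaved substrate so more Dicer inhibition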
# Hits are given with their value; – = inactive.
SMILES,Dicer inh
CC(C)(C)NNC(=S)Nc1cc(Cl)ccc1Cl,–
COc1ccc(NC(=O)c2cnn3c2NC(c2cccs2)CC3C(F)(F)F)cc1OC (stereo not given),–
CC(C)n1c(NCc2ccccc2O)nc2ccccc21,–
CCOC(=O)C1=C(C)N(c2ccc(OCC)cc2)C(=O)C1,–
CCCN1C(=O)C2(/C(=C(/O)c3ccccc3)C(=O)C(=O)N2CCCN(C)C)c2ccccc21 (stereo not given),4.4
Cc1cc(C)cc(N2C(=O)C3CN=NC3(C)C2=O)c1 (stereo not given),–
COc1cc(C(CC(=O)O)CC(=O)CNc2ccc3c(c2)OCCCO3)cc(OC)c1OC (stereo not given),–
Cc1nn(S(=O)(=O)c2ccccc2)c(C)c1Sc1ccccc1,–
C=CCN1C(=O)C(O)(CC(=O)c2ccc(OC)c(OC)c2)c2ccccc21 (stereo not given),–
CC1=CC(C)(C)N=C(Nc2nc(C)c3cc(C)cc(C)c3n2)N1,–
N#Cc1ccc(CNC(=O)Nc2ccc(-c3ccccc3)s2)cc1,–
CCCNc1nc2c(c(=O)[nH]c(=O)n2C)n1CCO,–
N/C(=N\NS(=O)(=O)c1ccccc1C(F)(F)F)c1ccccn1,–
COC(=O)CN(C#N)c1nc(N(C)C)nc(N(C)C)n1,–
Cc1ccc2[nH]c(=O)c(-c3noc(-c4ccco4)n3)cc2c1,–
COc1ccc(O)c(C2=NN3C(C2)c2ccccc2OC3c2ccncc2)c1 (stereo not given),10.5
O=C1S/C(=C\c2ccc(F)cc2)C(=O)N1c1ccccc1,–
COc1cc(/C=C/c2nc(-c3ccccc3O)n(-c3ccccc3)n2)ccc1O,6
c1cc(-c2nc3cc4sc(-c5ccn[nH]5)nc4cc3s2)[nH]n1,3.2
Cc1ccsc1C1Nc2nonc2NC2=C1C(=O)CC(C)(C)C2 (stereo not given),–
COCCCNC(=S)N/N=C/c1ccc(O)cc1,–
NC(=O)c1c(NC(=O)c2ccc(S(=O)(=O)N3CCCC3)cc2)sc2c1CCCC2,3.37
CCOC(=O)c1sc(N2C(=O)c3oc4ccc(C)cc4c(=O)c3C2c2ccc(O)cc2)nc1C (stereo not given),–
CCCCNc1nc2c(c(=O)n(C)c(=O)n2C)n1C,–
O=C1CC2(CCCC2)C(=O)N1c1ccc(S(=O)(=O)NC2CCCCC2)cc1Cl,–
SMILES,Dicer inh
CC(CN(C)Cc1ccccc1)OC(=O)C1COc2ccccc2O1 (stereo not given),3.5
CCn1c[n+](CC(O)COc2ccccc2OC)c2ccccc21 (stereo not given),7.7
COc1ccc(C2CC(=O)C3=C(C2)Nc2ccccc2NC3c2cccc(O)c2)cc1OC (stereo not given),3.5
Cn1nc(C(F)(F)F)c(-c2cccc(C(F)(F)F)c2)c1NC(=O)c1ccccc1,–
Cc1nc(C(F)(F)F)ccc1C(=O)NCCNC(=O)OC(C)(C)C,4.4
Cc1ccccc1-c1nc(NC(=O)CSc2ncnc3sc(C)c(C)c23)ns1,3.03
O=C(O)C1(c2ccccc2)CCCC1,–
CC1=C(C(N)=O)C(c2ccc(O)cc2)n2ncnc2N1 (stereo not given),–
COc1ccc(S(=O)(=O)N2CCSC2c2ccccc2Cl)cc1 (stereo not given),3.32
CCCCN(C(C)(C)C)S(=O)(=O)c1ccc(C)cc1,–
Cc1oc(-c2ccccc2)nc1CCO,–
COc1cc2ccccc2cc1C(=O)Nc1nc2ccccc2s1,–
CCN(CC)c1ccc(NS(=O)(=O)c2ccccc2)cc1,4.8
Cc1ccc2[nH]c(=S)n(Cc3ccc(C#N)cc3)c(=O)c2c1,–
NCCNc1ncnc2scc(-c3ccccc3)c12,–
COc1ccc(C2CC(=O)C3=C(C2)Nc2nc4ccccc4n2C3c2cccs2)cc1 (stereo not given),–
CSc1nc(N)nc(-c2ccccc2Cl)c1C#N,–
Cc1cccc(C)c1OCc1nc2c3cnn(Cc4ccccc4)c3ncn2n1,–
Cc1ccc(OCC2CN(Cc3ccccc3)C(=O)O2)cc1 (stereo not given),–
COc1cc(C)nc(N(C#N)C(C)C)n1,–
O=[N+]([O-])c1ccccc1CS(=O)(=O)c1nc2ccccc2s1,–
CC(=O)OC1CCN(c2cc(C(F)(F)F)nc3cc(Cl)cc(Cl)c23)CC1,–
c1cc2nncn2nc1N1CCSCC1,–
CCOc1ccc(C2C(C(=O)OC)=C(C)N=C3SCCC(=O)N32)cc1OC (stereo not given),–
CCSc1sc(C(=O)OC)c(-c2ccc(Cl)cc2)c1C#N,–
SMILES,Dicer inh
CCOC(=O)c1c(C)n(-c2ccccc2)c2ccc(OC)cc12,–
O=C(C1=NOC2(C(=O)c3ccccc3C2=O)C1c1ccccc1)c1ccccc1 (stereo not given),3.9
COc1ccc(/C(O)=C2\C(=O)C(=O)N(CCCN(C)C)C2c2ccccc2)cc1 (stereo not given),–
COC(=O)c1sc(=S)sc1C(=O)OC,3.8
Cc1ccc(Cl)cc1N1C(=O)c2cccnc2C1=O,–
COC(=O)c1sccc1-c1ccc(C2C3=C(CCCC3=O)NC3=C2C(=O)CCC3)o1,–
CSc1ccccc1Cn1c(=O)cc(N)n(-c2ccccc2C)c1=O,–
